Compounds with a hit are over-represented: about 1.6% of the library has one in this group of screens.
KCNQ2 pot: enhances the rat KCNQ2 potassium channel | O88943 | CHO-K1 KCNQ2, FluxOR thallium flux fluorescence; active compounds read high | B-score at 10 µM | 310,000 tested, 0.54% active | AID 2239;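 active = fluorescence ratio B-score at least 3 SD of library B-scores, with initial fluorescence B-score within 3 of them, cut at about 5.3 in these data; same plate scores as AID 2156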;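 note: B-score of peak minus minimum over baseline fluorescence ratio after K+ and Tl+ stimulus; positive B-score means potentiation of KCNQ2 with more thallium influx and brighter signal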
Target sequence (O88943 whole entry, looked up): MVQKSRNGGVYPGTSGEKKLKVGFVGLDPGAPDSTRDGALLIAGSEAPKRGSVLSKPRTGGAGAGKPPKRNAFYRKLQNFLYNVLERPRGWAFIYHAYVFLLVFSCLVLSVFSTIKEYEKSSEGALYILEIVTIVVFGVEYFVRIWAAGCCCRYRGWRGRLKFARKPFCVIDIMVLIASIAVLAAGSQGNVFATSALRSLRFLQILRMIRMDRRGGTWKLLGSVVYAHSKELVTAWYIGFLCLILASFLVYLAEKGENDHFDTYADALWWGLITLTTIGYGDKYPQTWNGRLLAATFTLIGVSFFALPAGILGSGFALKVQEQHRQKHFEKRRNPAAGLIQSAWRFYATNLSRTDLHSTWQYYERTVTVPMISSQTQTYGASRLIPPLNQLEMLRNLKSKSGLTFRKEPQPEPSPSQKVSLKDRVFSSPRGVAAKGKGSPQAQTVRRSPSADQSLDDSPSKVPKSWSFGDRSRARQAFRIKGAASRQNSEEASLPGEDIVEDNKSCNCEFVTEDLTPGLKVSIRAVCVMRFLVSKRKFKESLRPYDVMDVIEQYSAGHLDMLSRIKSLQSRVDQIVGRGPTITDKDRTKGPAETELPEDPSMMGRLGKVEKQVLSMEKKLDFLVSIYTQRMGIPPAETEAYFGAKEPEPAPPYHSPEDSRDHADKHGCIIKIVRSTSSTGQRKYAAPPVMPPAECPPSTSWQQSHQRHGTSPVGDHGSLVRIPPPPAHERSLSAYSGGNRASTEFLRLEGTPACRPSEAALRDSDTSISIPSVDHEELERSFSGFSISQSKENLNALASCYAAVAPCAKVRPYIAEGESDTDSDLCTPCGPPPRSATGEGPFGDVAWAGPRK
KCNQ2 inh: inhibitors of rat KCNQ2 potassium channel; CHO-K1 KCNQ2, FluxOR thallium flux, 20 min; active compounds read low; B-score at 10 µM; 310,000 tested, 1.1% active; AID 2156;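 active = fluorescence ratio B-score at most minus 3 library SDs, with starting brightness B-score within 2 library SDs, cut at about -5.5 in these data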
The depositor's hits bear a star; i = inactive; . = no result shown.

SMILES	KCNQ2 pot	KCNQ2 inh
Cc1ccc(N2C(=O)N(CC(=O)NC(c3ccccc3)c3ccccc3)C(=O)C2C)cc1 (configuration not stated)	-6	-6*
CCc1ccccc1N(C(=O)c1snc(C(N)=O)c1N)C(C(=O)NCC1CCCO1)c1c[nH]c2ccccc12 (configuration not stated)	.	i
COc1cc2cc(C(=O)N(C)C3CCS(=O)(=O)C3)[nH]c2cc1OC (configuration not stated)	.	i
COc1ccccc1CNC(=O)C1(c2ccc(Cl)cc2)CC1	-5.7	-5.7*
CCOC(=O)C1CCN(C(=O)c2cccc(Cl)c2)CC1	0.56	i
Cc1ccccc1OCC(=O)Nc1ccccc1-c1ccccc1NC(=O)COc1ccccc1C	-5.6	-5.6*
Cc1cc(C(=O)OC(C(=O)Nc2cccc(C(F)(F)F)c2)c2ccccc2)c(C)o1 (configuration not stated)	-5.8	-5.8*
CCn1cc(C(=O)NCCN(C)CCc2ccccc2)c(=O)c2cc(S(=O)(=O)N(C)C)ccc21	0.95	i
Cc1cc(C)cc(C(=O)O/N=C(\N)c2ccc(Br)cc2)c1	-6.8	-6.8*
Fc1cccc(CSc2ccc(-c3ccc4c(c3)OCO4)nn2)c1	.	i
CCN1CCN(S(=O)(=O)c2ccc(Cl)c(C(=O)Nc3ccccc3N3CCCC3)c2)CC1	.	i
O=C(COc1ccc([N+](=O)[O-])cc1)Nc1ccc(C(=O)Nc2ccccc2C(=O)O)cc1	0.12	i
CCOC(=O)C1CCCN(C(=O)Cn2nc(C)n3c(cc4c(OC)cccc43)c2=O)C1 (configuration not stated)	0.99	i
O=C(c1ccc(F)cc1)C1CCN(C(=S)Nc2ccc(F)cc2)CC1	.	i
CC1CN(c2cnn(C(C)C)c(=O)c2Cl)CC(C)O1 (configuration not stated)	0.37	i
O=C(COc1ccc(S(=O)(=O)N2CCOCC2)cc1)N1CCN(c2ccccc2)CC1	1.9	i
COc1cccc(CN(C(=O)/C=C/c2ccco2)C2CCS(=O)(=O)C2)c1 (configuration not stated)	.	i
CC(=O)Nc1ccccc1OCC(=O)NCCC1=CCCCC1	1.3	i
Cc1ccccc1CSc1ccc(-c2ccc3c(c2)OCO3)nn1	-5.8	-5.8*
C/C(N)=C(/C#N)C(=O)COC(=O)CC1CCCC1	.	i
S=c1[nH]c(-c2ccc(Cl)cc2)cs1	19*	i
CCCC(NC(=O)CCc1c(C)c2cc3c(-c4ccccc4)coc3cc2oc1=O)C(=O)O (configuration not stated)	3	i
COc1ccc(OCCSc2nnc(CC(=O)Nc3cccc(Cl)c3Cl)n2C)cc1	-8.1	-8.1*
O=C(COc1ccccc1)NC(NC(=S)Nc1ccccc1O)C(Cl)(Cl)Cl (configuration not stated)	-6.2	-6.2*
CC1(C)CC(=O)C2=C(C1)OC1=C(C2)C(=O)CC(C)(C)C1	-6	-6*
SMILES	KCNQ2 pot	KCNQ2 inh
NS(=O)(=O)c1cccc(NC(=O)Cn2nc(C(=O)O)c3ccccc3c2=O)c1	1.3	i
C=CCN(C)CC/C=C1\c2ccccc2CSc2ccccc21	.	i
O=C(COc1cccc2cccnc12)N/N=C/c1ccc(O)cc1	0.71	i
Cc1ccc2c(c1)N/C(=C(\C=C(/Cl)[N+](=O)[O-])[N+](=O)[O-])N2	-6.8	-6.8*
CCc1nn(CC(=O)NCCC2=CCCCC2)c(=O)c2cc3cc(F)ccc3n12	.	i
Cc1cc(C)c2sc(N(CCCN(C)C)C(=O)c3ccc(S(=O)(=O)N4CCCc5ccccc54)cc3)nc2c1	-7.7	-7.7*
CCOC(=O)N1CCc2c(sc3c2c(=O)n(Cc2ccccc2)c(=O)n3CC(=O)NCC2CCCO2)C1 (configuration not stated)	0.43	i
O=C(CN(Cc1ccccc1)S(=O)(=O)c1ccc(Br)cc1)NCc1ccco1	-6.6	-6.6*
COc1ccc(N2C(=O)CSC23C(=O)N2c4c(cccc43)C(C)=CC2(C)C)cc1 (configuration not stated)	-6.2	-6.2*
COc1ccc2sc(NC(=O)c3ccco3)nc2c1	0.45	i
CCc1cc2c(=O)[nH]c(N3CCCC3)nc2s1	.	i
CCC(C)c1ccc(NC(=S)NCc2ccccc2OC)cc1 (configuration not stated)	0.01	i
Cc1sc2ncn(CCn3cnc4sc(C)c(C)c4c3=O)c(=O)c2c1C	.	i
O=C(NNC1=C(C(=O)C(F)(F)F)CCC1)c1ccccc1O	11*	i
CCC(=O)OCC(=O)Nc1ccc(OC)cc1[N+](=O)[O-]	.	i
Cc1cccn2c(=O)c(C=O)c(N3CCSCC3)nc12	0.89	i
Cc1ccc(Oc2cc(C)nc(-c3ccccc3O)n2)cc1	.	i
CCc1c(C)sc(NC(=O)Cc2ccccc2C)c1C(=O)N1CCOCC1	.	i
Cc1c(C(=O)NCc2ccccc2)c(-c2ccccc2)nn1-c1ccccc1	-5.6	-5.6*
COC(=O)c1ccc(COc2ccccc2/C=C(\C#N)C(=O)Nc2c(C)cc(C)cc2C)cc1	-7.2	-7.2*
O=C(Nc1ccc(S(=O)(=O)N2CCOCC2)cc1)C1CCN(S(=O)(=O)c2ccccc2)CC1	2	i
